# Measurements published in PubChem BioAssay.
# Test: small molecules captured by biotinylated probe aFSTL3 – biochemical, small-molecule microarray, fluorescence 635/667, stem cell growth factor project, primary screen (AID 1064);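 further: measures binding of the biotinylated anti-FSTL3 antibody to printed compounds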
# Conditions: higher = more signal
row,SMILES,composite z-score
1,O=C(OCCF)C1=CCC(c2cccc(Cl)c2)O1 (configuration not stated),-0.422
2,COC(=O)[C@@]1(Cc2ccc(OC)cc2)[C@H]2c3cc(C(=O)N4CCCC4)n(Cc4ccccn4)c3C[C@H]2CN1C(=O)c1ccccc1,0.381
3,CC(C)=CCCC(C)=CC(O)C1C=CC2C(=O)N(c3ccccc3)C(=O)C2N1Nc1ccccc1 (configuration not stated),0.475
4,[N-]=[N+]=NCc1ccccc1[C@H]1OC(c2ccc(OCCCO)cc2)=N[C@@]1(CCS(=O)(=O)c1ccccc1)C(=O)N1CCOCC1,0.476
5,COC(=O)[C@@]1(Cc2ccccc2)[C@H]2c3cc(C(=O)N4CCCC4)n(Cc4ccc(C)o4)c3C[C@H]2CN1C(=O)c1ccccc1,0.385
6,CC(C)OC(=O)CC(=O)CC(O)c1ccc(C#N)cc1 (configuration not stated),0.401
7,[N-]=[N+]=NCc1ccccc1C[C@]1(C(=O)O)N=C(c2ccc(OCCCO)cc2)O[C@H]1c1ccccc1,0.32
8,COC(=O)[C@@]1(Cc2ccc(OC)cc2)[C@H]2c3cc(C(=O)N(C)C)n(Cc4c(OC)[nH]cc(C)c4=O)c3C[C@H]2CN1C(=O)c1ccccc1,0.522
9,O=c1cccc(CCc2ccccc2)o1,-0.587
10,CCCCCCCCCCC(O)C1C=CC2C(=O)N(Cc3ccccc3)C(=O)C2N1n1cnnc1 (configuration not stated),0.794
11,COC(=O)C[C@@H]1C[C@H](C)[C@]2(O1)C(=O)N(Cc1ccccc1)c1ccc(NC(C)=O)cc12,-0.589
12,C=CCOC(=O)[C@@H]1[C@H]2C(=O)O[C@H](c3ccccc3)[C@H](c3ccccc3)N2[C@H](c2ccc(OCCOC(=O)[C@@H]3C[C@@H]4C(=O)NCC(=O)N4[C@@H]3c3cccc(OCCO)c3)cc2)[C@@]12C(=O)Nc1ccc(I)cc12,-0.112
